High-throughput results (PubChem BioAssay)
Rows were chosen to be rich in hits. Some 1.1% of all compounds tested hit in one or more screens of this group.
SRC1 inh = human NCOA1 inhibition | Q15788 | HEK293 GAL4-SRC1 luciferase reporter, luminescence | inhibition, % at 3.6 µM | hit rate 0.12% among 360,000 | AID 588354;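 active means inhibition above the campaign mean plus 3 SD, with each screening campaign given its own cutoff, cut at about 60% in these data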
GalR3 antagonist = antagonists of human GalR3. hit rate 0.44% among 360,000. O60755. inhibition, % at 3 µM. HEK293 GalR3-CNG cAMP membrane potential fluorescence; galR3 body fused to GalR1 C-terminus;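 active means inhibition above the screen-wide average plus 3 SD, cut at about 13% in these data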;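 further: forskolin and galanin both at EC90 stimulate the cells; cAMP rise reported by CNG channel membrane potential dye signal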
NCOA3 inh = inhibitors of human steroid receptor coactivator 3 (SRC3) | Q9Y6Q9 | HEK293 GAL4-SRC3 luciferase reporter, luminescence | inhibition, % at 3.6 µM | hit rate 0.17% among 360,000 | AID 588352;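 active means inhibition above a per-campaign cutoff, the mean of all compounds plus 3 SD, cut at about 60% in these data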;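 further: higher means less SRC3-driven luciferase light from the GAL4 reporter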
SRC2 inh = human SRC2 (NCOA2) inhibition | HEK293 GAL4-SRC2 luciferase reporter, luminescence | inhibition, % at 9 µM | hit rate 0.17% among 370,000;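 active means inhibition above the mean inhibition of all tested compounds plus 3 SD, set per campaign, cut at about 52% in these data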
LRH-1 inv ag = suppresses constitutive activity of human LRH-1; HEK293T StAR-luciferase reporter, LRH-1 transfected, 24 h; hit rate 0.13% among 360,000; inhibition, % at 3.6 µM; O00482; AID 602396;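 active means inhibition above the mean inhibition of all tested compounds plus 3 SD, cut at about 73% in these data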
NR2F2 inh = blocks human COUP-TFII nuclear receptor; P24468; HEK293T NGFI-A luciferase reporter, luminescence; inhibition, % at 8.6 µM; hit rate 0.7% among 370,000; AID 686940;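 active means inhibition above a per-plate cutoff, mean inhibition of test wells between control levels plus 3 SD, cut at about 38% in these data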;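 further: cells cotransfected with COUP-TFII expression vector driving the NGFI-A reporter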
GalR3 conf = GalR3 (human) antagonism, confirmation. HEK293 GalR3 CNG cAMP biosensor, membrane potential fluorescence; galR3 fused to GalR1 carboxy tail; challenged with forskolin and galanin at EC90. shares compounds with GalR3 antagonist. hit rate 59% among 1,600. inhibition, % at 3 µM;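 active means inhibition above the primary screen's cutoff, the mean inhibition of all screened compounds plus 3 SD, cut at about 13% in these data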
CNG parental = counter-screen for GalR3 antagonists: nonspecific agonists in parental HEK-CNG cells; shares compounds with GalR3 antagonist; HEK293-CNG parental cells, cAMP membrane potential fluorescence; normalised: DMSO wells 0%, forskolin wells 100%; hit rate 10% among 1,600; AID 652268; activation, % at 3 µM; in the data active means activation above about 1.3%
Hits are given with their value; - = inactive; . = no result given.

SMILES	SRC1 inh	GalR3 antagonist	NCOA3 inh	SRC2 inh	LRH-1 inv ag	NR2F2 inh	GalR3 conf	CNG parental
COc1ccc(-c2ccc(C(=O)NCc3ccc(C(F)(F)F)cc3)c3occc23)c(C)c1	-	-	-	-	-	-	.	.
CCOc1ccc(NC(=O)Cn2cc(C(C)=O)c3ccccc32)cc1	-	-	-	-	-	-	.	.
CCOc1ccc(NC(=O)c2ccc(NC(=O)c3ccc(CN4CCOCC4)cc3)cc2)cc1	-	-	-	-	-	-	.	.
CCC(CC)C(=O)Nc1ccc([N+](=O)[O-])cn1	-	16	-	-	-	-	24	-
CC(=O)Nc1ccc(S(=O)(=O)NCC(=O)OCC(=O)N2CCc3ccccc32)cc1	-	13	-	-	-	-	-	-
COc1cc(C#Cc2c(-c3ccccc3OC)oc3ccccc23)cc(OC)c1	-	13	-	-	-	-	-	-
COCCNC(=O)C/C(C)=N/NC(=O)C(=O)NC1CCCCC1	-	13	-	-	-	-	-	-
CN(C(=O)c1ccc(S(=O)(=O)c2cccc(Cl)c2)c([N+](=O)[O-])c1)C1CCCCC1	-	22	-	-	-	-	-	-
Cc1cc(C)n(CCNC(=O)c2cc(COc3ccc4ncccc4c3)on2)n1	-	-	-	-	-	-	.	.
Cc1ccc2c(c1)N(C)/C(=C/c1cccc[n+]1CCO)S2	-	-	-	-	-	-	.	.
CC(=O)NC1C(=O)N(CCc2ccccc2)c2ccc(Br)cc21 (stereo not drawn)	-	-	-	-	-	-	.	.
COC(=O)C1CCN(Cc2ccc(OCCCN3CCN(c4ccc([N+](=O)[O-])cc4)CC3)cc2)CC1	-	13	-	-	-	-	114	3.1
CCCNC(=O)C1(C)CCCN(C(=O)c2cc3ccccc3s2)C1 (stereo not drawn)	-	-	-	-	-	-	.	.
COC(=O)CCS(=O)(=O)c1nc(-c2ccccc2)cc(C(F)(F)F)n1	-	.	-	.	-	.	.	.
COc1ccc([C@H]2C=C(C(=O)O)O[C@@H](OCCCCO)C2)cc1	-	17	-	-	-	-	-	-
CN(C)/C=N/c1nc2nccc(-c3cccs3)n2n1	-	13	-	-	-	-	-	-
Nc1ncnc2c1ncn2[C@@H]1O[C@H](C(=O)NS(=O)(=O)c2ccccc2[N+](=O)[O-])[C@@H](O)[C@H]1O	-	39	-	-	-	-	27	-
COc1ccc(C2c3cc(OC)c(OC)cc3CC3C(=O)OCC32)cc1OC (stereo not drawn)	-	62	-	-	-	-	65	-
O=Cc1cn(CC(=O)N2CCCCCC2)c2ccccc12	-	19	-	-	-	-	-	-
CCN(CC)S(=O)(=O)c1cc(NC(=O)Cc2n[nH]c(=O)c3ccccc23)ccc1C	-	-	-	-	-	-	.	.
Cn1c(=O)cc(OCCCC(=O)Nc2cc(Br)ccn2)c2ccccc21	.	.	.	.	.	-	.	.
Brc1ccc(-c2ccccc2)cc1	-	-	-	-	-	-	.	.
Cc1cc2c(ccc3c2no[n+]3[O-])nn1	-	14	-	-	-	-	13	-
O=C1C(=Cc2ccc(Cl)cc2)Cc2ccccc21	.	-	.	-	-	-	.	.
CC(CCc1ccc(O)cc1)NCc1ccc(Br)cc1 (stereo not drawn)	-	31	-	-	-	-	58	-
SMILES	SRC1 inh	GalR3 antagonist	NCOA3 inh	SRC2 inh	LRH-1 inv ag	NR2F2 inh	GalR3 conf	CNG parental
COc1ccc(-c2c(-c3ccccc3OC)oc3ccccc23)cc1F	-	.	-	-	-	-	-	-
CC(C)(C)OC(=O)CNC(=O)c1nc[nH]c1C(=O)NCc1ccc(CNC(=O)OC(C)(C)C)cc1	-	-	-	-	-	-	.	.
CCCn1c(/C=C/c2cc[n+](C)cc2)nc2ccccc21	-	-	-	-	-	-	.	.
CCN(CC)C(=O)CC[C@H]1CC[C@]2(CCCN(C(=O)C3CCCC3)C2)O1	.	.	.	-	.	-	.	.
COc1ccc(C=O)c2[nH]c3c(Cl)ncnc3c12	-	14	-	-	-	-	29	-
N#CCSc1nc(N)c(C#N)c(C2CCCCC2)c1C#N	-	72	-	-	-	-	88	-
COc1ccc2[nH]c(=O)c(CNc3ccc(C)cc3C)cc2c1	-	14	-	-	-	-	-	-
Nc1[nH]c(C(=O)c2ccccc2)c(-c2ccc3ccccc3c2)c1C(=O)NCc1ccc(F)cc1	.	-	.	-	.	-	.	.
CCOC(=O)c1c(C)[nH]c(C(=O)COC(=O)CNC(=O)c2ccccc2Cl)c1C	-	-	-	-	-	-	.	.
COC(=O)c1c(-c2ccc(C)cc2)csc1NC(=O)Cc1ccc(OC)c(OC)c1	-	-	-	-	-	-	.	.
O=C(CCc1nc(-c2ccccc2F)no1)NCCc1ccccc1F	.	.	.	-	.	-	.	.
Cc1ccccc1NC(=O)CNc1ccc(Cl)c(C(F)(F)F)c1	-	14	-	-	-	-	-	-
CC(C)c1c(O)c2c(n(-c3ccccc3)c1=O)CCCC2	-	.	-	-	-	-	-	1.9
O=C(O)c1ccccc1NS(=O)(=O)c1cccc(-n2sc3ccccc3c2=O)c1	-	33	-	-	-	-	23	-
C=CCC(Nc1ccccc1)C12C=CC(O1)C(C(=O)OC)=C2C(=O)OC (stereo not drawn)	-	-	-	-	-	-	.	.
COC(=O)[C@]12C[C@H](CC(=O)N3CCC(c4ccccc4)CC3)C(=O)N(Cc3ccccc3)C1=C[C@H](COCc1ccccc1)O[C@@H]2C	.	.	.	-	.	-	.	.
CCOC(=O)[C@]12CCCCC/C=C\1N(Cc1ccc(OC)cc1)C(=O)[C@H]2CC(=O)NCC1CCCCC1	.	.	.	-	.	-	.	.
CC(C(=O)Nc1ccc2[nH]c(=O)[nH]c2c1)N1CCN(Cc2ccc3c(c2)OCO3)CC1 (stereo not drawn)	-	13	-	-	-	-	13	-
CCC1=Nc2cc(C(=O)NCC3CCCO3)ccc2Sc2ccc(Cl)cc21 (stereo not drawn)	-	16	-	-	-	-	-	-
Cc1c(C(=O)OCC(C)C)[nH]c2c1C(=O)CC(c1ccco1)C2 (stereo not drawn)	-	17	-	-	-	-	-	2.5
COc1cc2c(cc1OC)/C(=C/C(=O)c1ccc(OC)c([N+](=O)[O-])c1)NCC2	-	19	-	-	-	-	25	-
